From PubChem BioAssay (NCATS)
Records with an inconclusive call do not appear. Active and inactive are the calls of the source. Calls come from the whole dose curve; as a rule, active = well fitted inhibition curve with a large enough effect; inconclusive = small, poorly fitted or top-dose-only effect; inactive = flat fitted curve, though single readings scatter.

What was measured:
[1] = qHTS profiling for inhibitors of Plasmodium falciparum proliferation (AID 504749); note: nearly all actives have a fitted effect of over 60% in size;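 for activity, negative = inhibition: 0% = DMSO vehicle and full inhibition = artemisinin control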; conditions: P. falciparum in erythrocytes, SYBR Green DNA, 72 h
How it was run: (§1)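 SYBR Green fluorescence (ex 485 nm, em 535 nm) reports parasite DNA after 72 h compound exposure of infected red cells at 0.3% parasitemia, 2.5% hematocrit; signal normalized to 0.29 uM artemisinin and vehicle wells.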

[2] = test system: 3D7; experiment: as above; conditions: P. falciparum in erythrocytes, SYBR Green DNA, 72 h; series mostly up to 28.7 µM
How it was run: as §1

[3] = test system: 7G8; experiment: as above; conditions: P. falciparum in erythrocytes, SYBR Green DNA, 72 h; series mostly up to 28.7 µM
How it was run: as §1

[4] = test system: AA1029; experiment: as above; conditions: P. falciparum in erythrocytes, SYBR Green DNA, 72 h; series mostly up to 28.7 µM
How it was run: as §1

[5] = test system: AS120; experiment: as above; conditions: P. falciparum in erythrocytes, SYBR Green DNA, 72 h; series mostly up to 28.7 µM
How it was run: as §1

[6] = test system: ATS95; experiment: as above; conditions: P. falciparum in erythrocytes, SYBR Green DNA, 72 h; series mostly up to 28.7 µM
How it was run: as §1

[7] = test system: C2A; experiment: as above; conditions: P. falciparum in erythrocytes, SYBR Green DNA, 72 h; series mostly up to 28.7 µM
How it was run: as §1

[8] = test system: CP185; experiment: as above; conditions: P. falciparum in erythrocytes, SYBR Green DNA, 72 h; series mostly up to 28.7 µM
How it was run: as §1

[9] = test system: CP192; experiment: as above; conditions: P. falciparum in erythrocytes, SYBR Green DNA, 72 h; series mostly up to 28.7 µM
How it was run: as §1

[10] = test system: CP194; experiment: as above; conditions: P. falciparum in erythrocytes, SYBR Green DNA, 72 h; series mostly up to 28.7 µM
How it was run: as §1

[11] = test system: CP201; experiment: as above; conditions: P. falciparum in erythrocytes, SYBR Green DNA, 72 h; series mostly up to 28.7 µM
How it was run: as §1

[12] = test system: CP203; experiment: as above; conditions: P. falciparum in erythrocytes, SYBR Green DNA, 72 h; series mostly up to 28.7 µM
How it was run: as §1

[13] = test system: CP211; experiment: as above; conditions: P. falciparum in erythrocytes, SYBR Green DNA, 72 h; series mostly up to 28.7 µM
How it was run: as §1

[14] = test system: CP215; experiment: as above; conditions: P. falciparum in erythrocytes, SYBR Green DNA, 72 h; series mostly up to 28.7 µM
How it was run: as §1

[15] = test system: CP217; experiment: as above; conditions: P. falciparum in erythrocytes, SYBR Green DNA, 72 h; series mostly up to 28.7 µM
How it was run: as §1

[16] = test system: ATS189; experiment: as above; conditions: P. falciparum in erythrocytes, SYBR Green DNA, 72 h; series mostly up to 28.7 µM
How it was run: as §1

[17] = test system: CP191; experiment: as above; conditions: P. falciparum in erythrocytes, SYBR Green DNA, 72 h; series mostly up to 28.7 µM
How it was run: as §1

[18] = at 28.7 µM (top of the series), parasite line A
[19] = at 28.7 µM (top of the series), parasite line B
[20] = at 12.8 µM (top of the series), parasite line A
[21] = at 12.8 µM (top of the series), parasite line B
Potency is the fitted concentration of half-maximal effect.

COc1cc(O)c(C(=O)c2ccccc2)cc1S(=O)(=O)O
inactive: activity, negative = inhibition [1, 18] -0.769% | activity, negative = inhibition [1, 19] 4.93% | Potency [2] | Potency [4] | Potency [5] | Potency [6] | Potency [7] | Potency [8] | Potency [9] | Potency [10] | Potency [11] | Potency [12] | Potency [13] | Potency [14] | Potency [15]
active: Potency [3] 11.2 µM

CC(C)(C)NC[C@H](O)COc1cccc2c1CCCC2=O
inactive: activity, negative = inhibition [1, 20] 5.04% | activity, negative = inhibition [1, 21] 7.33% | Potency [2] | Potency [3] | Potency [4] | Potency [5] | Potency [16] | Potency [6] | Potency [7] | Potency [8] | Potency [17] | Potency [9] | Potency [10] | Potency [11] | Potency [13] | Potency [15]

CCCCCCCCOc1ccc(C(=O)c2ccccc2)c(O)c1
inactive: activity, negative = inhibition [1, 18] 16.4% | activity, negative = inhibition [1, 19] 14.5% | Potency [2] | Potency [3] | Potency [4] | Potency [5] | Potency [16] | Potency [6] | Potency [7] | Potency [8] | Potency [17] | Potency [9] | Potency [10] | Potency [11] | Potency [13] | Potency [14] | Potency [15]

NS(=O)(=O)c1cc(C(=O)O)cc(N2CCCC2)c1Oc1ccccc1
inactive: activity, negative = inhibition [1, 20] 5.58% | activity, negative = inhibition [1, 21] 15.6% | Potency [2] | Potency [3] | Potency [4] | Potency [5] | Potency [16] | Potency [6] | Potency [7] | Potency [8] | Potency [17] | Potency [9] | Potency [10] | Potency [11] | Potency [13] | Potency [14] | Potency [15]

c1ccc(CC2=NCCN2)cc1
inactive: activity, negative = inhibition [1, 20] -1.06% | activity, negative = inhibition [1, 21] -2.59% | Potency [2] | Potency [3] | Potency [4] | Potency [5] | Potency [16] | Potency [6] | Potency [7] | Potency [8] | Potency [17] | Potency [9] | Potency [10] | Potency [11] | Potency [13] | Potency [14] | Potency [15]

CNCCc1ccccn1
inactive: activity, negative = inhibition [1, 20] 6.01% | activity, negative = inhibition [1, 21] 8.04% | Potency [2] | Potency [3] | Potency [4] | Potency [5] | Potency [16] | Potency [6] | Potency [7] | Potency [8] | Potency [17] | Potency [9] | Potency [10] | Potency [12] | Potency [13] | Potency [14] | Potency [15]

CC(C)NCC(O)c1ccc2ccccc2c1 (centres undefined)
active: Potency ([1]; parasite line A) 11.2 µM | Potency ([1]; parasite line B) 4.47 µM | Potency [2] 11.2 µM | Potency [3] 1.41 µM | Potency [4] 5.01 µM | Potency [5] 7.94 µM | Potency [16] 8.91 µM | Potency [6] 8.91 µM | Potency [8] 8.91 µM | Potency [17] 11.2 µM | Potency [10] 10.7 µM | Potency [12] 12 µM | Potency [14] 10.7 µM | Potency [15] 8.91 µM
inactive: Potency [11]

C/C=C/c1ccc(O)c(OC)c1
inactive: activity, negative = inhibition [1, 18] 3.92% | activity, negative = inhibition [1, 19] -10.3% | Potency [2] | Potency [4] | Potency [5] | Potency [16] | Potency [6] | Potency [7] | Potency [8] | Potency [17] | Potency [9] | Potency [10] | Potency [11] | Potency [13] | Potency [15]
active: Potency [3] 10 µM

CCOc1ccccc1C(N)=O
inactive: activity, negative = inhibition [1, 18] -8% | activity, negative = inhibition [1, 19] 15.4% | Potency [2] | Potency [3] | Potency [4] | Potency [5] | Potency [16] | Potency [6] | Potency [7] | Potency [8] | Potency [17] | Potency [9] | Potency [10] | Potency [11] | Potency [13] | Potency [14] | Potency [15]

CC(=O)NCCCCCC(=O)O
inactive: activity, negative = inhibition [1, 18] 7.94% | activity, negative = inhibition [1, 19] 13.3% | Potency [2] | Potency [3] | Potency [4] | Potency [5] | Potency [16] | Potency [6] | Potency [7] | Potency [8] | Potency [17] | Potency [9] | Potency [10] | Potency [11] | Potency [12] | Potency [14] | Potency [15]

NC(N)=NN=C(/C=C/c1ccc([N+](=O)[O-])o1)/C=C/c1ccc([N+](=O)[O-])o1
active: Potency ([1]; parasite line A) 7.08 µM | Potency ([1]; parasite line B) 10 µM | Potency [2] 2.24 µM | Potency [3] 2.24 µM | Potency [4] 10 µM | Potency [5] 11.2 µM | Potency [6] 10 µM | Potency [7] 12.6 µM | Potency [17] 10 µM
